Results on 26 compounds are retold here after PubChem BioAssay (NCATS).

Inconclusive results are not listed. A number with no mark means an inactive call. Activity calls are given as the source filed them. The call rests on the fitted dose curve; in most records, active means well fitted curve in the direction sought with a large enough effect; inconclusive means small, poorly fitted or top-dose-only effect, or another doubt; inactive means no such curve, though single readings can be large; an effect the other way counts as inactive or inconclusive.

Test [1] addresses Rap guanine nucleotide exchange factor 3 (Homo sapiens) (UniProt O95398). The test can be described thus: Confirmatory qHTS for antagonist of cAMP-regulated guanine nucleotide exchange factor 3 (EPAC1) (AID 1645880). Further: nearly all actives have a fitted effect of over 55% in size. Further: potency means the concentration at half of the fitted maximal effect. In short, it runs like this:
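Released BODIPY-GDP fluoresces less than Rap1-bound BODIPY-GDP; the signal is followed at 480/540 nm at 5-min intervals over 30 min, after 5 min at room temperature. Reactions contain 100 nM EPAC1, 250 nM RAP1B-BODIPY-GDP and 50 uM GDP; results are normalized to ATA and DMSO.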
A general note: Quantitative high-throughput screening tests each substance at several concentrations.

The target is the same in test [2]. Description: Confirmatory qHTS for agonist of cAMP-regulated guanine nucleotide exchange factor 3 (EPAC1) (AID 1645881). Further: nearly all actives have a fitted effect of over 75% in size. Further: potency means the concentration at half of the fitted maximal effect.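 On activation: EPAC1 catalysed release of BODIPY-GDP from Rap1B seen as fluorescence loss; 100% = effect of cAMP agonist control.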
Test [3] concerns the target Rap guanine nucleotide exchange factor 4 (Homo sapiens) (UniProt Q8WZA2). Description: Confirmatory qHTS for agonist of cAMP-regulated guanine nucleotide exchange factor 4 (EPAC2) (AID 1645884).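 Further: nucleotide exchange releases bodipy-GDP from Rap1 and this lowers its fluorescence; nearly all actives have a fitted effect of over 65% in size.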 Further: potency means the concentration at half of the fitted maximal effect. On activation: on the % scale 0 is the no-effect control and ±100 the full control effect.
The target is the same in test [4]. Description: Confirmatory qHTS for antagonist of cAMP-regulated guanine nucleotide exchange factor 4 (EPAC2) (AID 1645885). Further: nearly all actives have a fitted effect of over 25% in size. Further: potency means the concentration at half of the fitted maximal effect. On activity change, negative = inhibition: on the % scale 0 is the no-effect control and ±100 the full control effect.
The target in test [5] is Rap guanine nucleotide exchange factor 3 (Homo sapiens) (UniProt O95398). The test can be described thus: Counterscreen qHTS for antagonist of cAMP-regulated guanine nucleotide exchange factor 3 (EPAC1) (AID 1645888). Further: % of control where 0% means no effect. In short, it runs like this: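 Rap1B-BODIPY-GDP 250 nM + GDP 50 uM; cpds 7-pt, final 9.74 nM–152 uM (activator mode) or from 7.32 nM upwards (inhibitor mode); RT; FI 480/540 nm at 5 and 30 min, then ± cAMP, reread.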
Chain of Rap guanine nucleotide exchange factor 3 (Homo sapiens) (O95398 whole entry, looked up): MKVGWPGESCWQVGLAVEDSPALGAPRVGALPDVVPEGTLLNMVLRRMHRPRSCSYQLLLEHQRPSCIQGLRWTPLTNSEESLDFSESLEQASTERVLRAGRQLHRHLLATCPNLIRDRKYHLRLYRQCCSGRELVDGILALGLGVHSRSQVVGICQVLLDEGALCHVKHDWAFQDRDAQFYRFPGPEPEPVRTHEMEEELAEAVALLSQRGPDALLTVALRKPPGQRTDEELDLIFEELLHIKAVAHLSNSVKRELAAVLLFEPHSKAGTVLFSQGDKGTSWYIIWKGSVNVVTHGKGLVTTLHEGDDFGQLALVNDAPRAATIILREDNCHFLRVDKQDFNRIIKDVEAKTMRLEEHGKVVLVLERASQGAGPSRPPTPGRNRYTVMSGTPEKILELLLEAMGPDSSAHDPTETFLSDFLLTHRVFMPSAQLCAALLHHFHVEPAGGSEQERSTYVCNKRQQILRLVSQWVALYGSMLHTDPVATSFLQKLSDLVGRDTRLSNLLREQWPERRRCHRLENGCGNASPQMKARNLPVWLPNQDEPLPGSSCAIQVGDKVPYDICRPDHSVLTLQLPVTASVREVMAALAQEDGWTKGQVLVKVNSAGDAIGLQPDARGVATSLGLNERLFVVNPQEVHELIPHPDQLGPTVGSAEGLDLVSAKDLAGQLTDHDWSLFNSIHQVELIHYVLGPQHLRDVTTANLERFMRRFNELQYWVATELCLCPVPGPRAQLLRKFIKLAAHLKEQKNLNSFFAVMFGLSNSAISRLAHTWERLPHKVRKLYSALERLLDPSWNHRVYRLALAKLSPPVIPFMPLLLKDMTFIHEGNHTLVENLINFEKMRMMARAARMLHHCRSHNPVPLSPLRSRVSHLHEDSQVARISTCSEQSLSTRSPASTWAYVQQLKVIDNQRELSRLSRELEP

Chain of Rap guanine nucleotide exchange factor 4 (Homo sapiens) (Q8WZA2 whole entry, looked up): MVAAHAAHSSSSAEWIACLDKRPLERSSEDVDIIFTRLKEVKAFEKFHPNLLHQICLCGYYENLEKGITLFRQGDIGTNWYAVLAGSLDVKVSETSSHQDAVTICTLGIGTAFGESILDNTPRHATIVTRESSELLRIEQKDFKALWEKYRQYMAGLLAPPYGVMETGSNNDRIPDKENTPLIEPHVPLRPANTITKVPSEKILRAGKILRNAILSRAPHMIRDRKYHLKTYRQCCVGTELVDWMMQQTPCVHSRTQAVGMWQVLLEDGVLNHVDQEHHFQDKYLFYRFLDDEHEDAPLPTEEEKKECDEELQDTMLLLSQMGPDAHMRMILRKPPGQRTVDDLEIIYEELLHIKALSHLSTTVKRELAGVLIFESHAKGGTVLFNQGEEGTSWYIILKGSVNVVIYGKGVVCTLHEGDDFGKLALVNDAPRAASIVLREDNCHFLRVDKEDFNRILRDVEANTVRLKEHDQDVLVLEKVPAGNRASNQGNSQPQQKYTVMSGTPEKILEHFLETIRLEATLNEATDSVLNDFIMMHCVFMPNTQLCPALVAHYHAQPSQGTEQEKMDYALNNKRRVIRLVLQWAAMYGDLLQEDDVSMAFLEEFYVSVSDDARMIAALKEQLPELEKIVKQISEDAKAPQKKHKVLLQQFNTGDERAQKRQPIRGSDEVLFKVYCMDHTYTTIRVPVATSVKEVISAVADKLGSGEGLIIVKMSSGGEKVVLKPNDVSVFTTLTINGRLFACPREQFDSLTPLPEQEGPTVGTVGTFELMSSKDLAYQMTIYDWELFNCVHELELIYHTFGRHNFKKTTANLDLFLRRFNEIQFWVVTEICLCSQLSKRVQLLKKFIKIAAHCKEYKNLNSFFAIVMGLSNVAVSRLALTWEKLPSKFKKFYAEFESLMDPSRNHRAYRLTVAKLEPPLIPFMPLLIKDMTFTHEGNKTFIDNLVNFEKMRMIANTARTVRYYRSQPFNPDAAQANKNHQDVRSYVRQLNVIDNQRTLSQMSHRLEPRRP

Consider `CCc1ccc(Nc2n[n+](-c3ccccc3)c(-c3cc(OC)c(OC)cc3Br)s2)cc1`, for which the Potency entry in test [1], in test [2], in test [3], in test [4] and in test [5] was “inactive” each time.
As for `CNC(=O)c1c(NC(=O)C2=COCCO2)sc(C)c1C`, the Potency entry in test [1], in test [2], in test [3], in test [4] and in test [5] was “inactive” each time.
On to `CC(=O)NC(c1ccc2ccccc2c1)c1ccc2cccnc2c1O` (stereo not drawn), for which the Potency entry in test [1], in test [2] and in test [3] was “inactive” throughout. For the same compound, the Potency in test [4] was 10.7 µM (active).
`COCC(=O)Oc1c(Sc2ccc(C)cc2)c(C)nn1C(C)(C)C`: the Potency entry in test [1], in test [2], in test [3], in test [4] and in test [5] was “inactive” in each case.
With `Cc1cccc(-n2c(O)c(C=Nc3ccccc3O)c3ccccc3c2=O)n1`, the Potency result in test [1], in test [2], in test [3], in test [4] and in test [5] was “inactive” each time.
As for `CCCCCCc1ccc(N2C[C@H](Cc3ccccc3)[C@@H](CC(=O)Nc3ccccc3)C2=O)cc1`, the Potency entry in test [1], in test [2], in test [3] and in test [4] was “inactive” in each case.
As to `Cc1cc(NS(=O)(=O)c2ccc(NC(=O)Cc3ccc(Cl)c(Cl)c3)cc2)no1`, the Potency entry in test [1], in test [2], in test [3], in test [4] and in test [5] was “inactive” each time.
For the compound `N#C/C(=C\c1ccc(O)c([N+](=O)[O-])c1)c1nc2ccccc2s1`, the Potency in test [1] was 33.8 µM (active). Also, the Potency entry in test [2], in test [3], in test [4] and in test [5] was “inactive” throughout.
Turning to `COC(=O)c1ccc2nc(-c3ccccc3)c(Cc3ccc(C)cc3)n2c1`, the Potency result in test [1], in test [2], in test [3], in test [4] and in test [5] was “inactive” in each case.
With `Clc1ccc(CSc2nncn3c2cc2occc23)cc1`, in test [1], the Potency was 75.7 µM (active). Also, the Potency entry in test [2], in test [3], in test [4] and in test [5] was “inactive” in each case.
On to `CC(=O)Nc1ccc(NC(=O)CCC(=O)OCC(=O)c2ccc(C)c([N+](=O)[O-])c2)cc1`, for which the Potency entry in test [1], in test [2], in test [3], in test [4] and in test [5] was “inactive” each time.
Turning to `COc1ccc2c(c1)CC/C(=C\Nc1ccc3c(c1)OCO3)C2=O`, the Potency entry in test [1], in test [4] and in test [5] was “inactive” throughout. In addition, the values for the Potency in test [2] and in test [3] were 112 µM (active) and 100 µM (active), respectively.
As for `CCCc1cc(C(=O)Nc2ccccc2SC)no1`, the Potency result in test [1], in test [2], in test [3], in test [4] and in test [5] was “inactive” each time.
For the compound `COc1ccc2c(c1)cc(C(=O)N/N=C/c1c(O)c(C(=O)O)cc3ccccc13)n2C`, the Potency was 67.5 µM (active) in test [1] and 75.7 µM (active) in test [4]. The Potency result in test [2], in test [3] and in test [5] was “inactive” throughout.
With `COc1cc(/C=C2/C(=O)NN(c3ccc(Cl)cc3)C2=O)ccc1OC(=O)c1ccco1`, the Potency in test [1] is 47.8 µM (active). The Potency result in test [2], in test [3], in test [4] and in test [5] was “inactive” each time.
Regarding `Cc1nn(-c2ccccc2)c(C)c1NC(=O)COC(=O)Cc1cccc(C(F)(F)F)c1`, the Potency entry in test [1], in test [2], in test [3], in test [4] and in test [5] was “inactive” in each case.
Regarding `COc1cc(Cl)c(C)cc1NC(=O)CSc1cc(Cl)ccc1Cl`, the Potency in test [1] is 67.5 µM (active). The Potency result in test [2], in test [3], in test [4] and in test [5] was “inactive” in each case.
As to `CNc1c(-n2cc(C(=O)OC)c(C(=O)OC)c2C(=O)OC)c(=O)n(C)c(=O)n1C`, the Potency entry in test [1], in test [2], in test [3], in test [4] and in test [5] was “inactive” in each case.
On to `O=C(CSc1nnc(SCc2ccccc2)s1)N/N=C/C=C\c1ccco1`, for which, in test [1], the Potency was 42.6 µM (active). Also, the Potency entry in test [2], in test [3], in test [4] and in test [5] was “inactive” each time.
Take `O=C(CCN1C(=O)/C(=C/c2cccs2)SC1=S)Nc1ccc(C(=O)O)c(O)c1`: in test [1], the Potency was 79.4 µM (active). Also, the Potency result in test [2] and in test [4] was “inactive” in each case. In addition, the activation in test [3] is 0.91% [at 17.1 µM, percent relative to cAMP agonist control]. Besides, the activity change, negative = inhibition in test [5] was 19.6% [at 30.8 µM].
As to `COC(=O)CSc1nc2sc3c(c2c(=O)n1-c1ccc(OC)cc1)CCN(C)C3`, the Potency entry in test [1], in test [2], in test [3], in test [4] and in test [5] was “inactive” each time.
Take `CCCC(=O)Nc1nnc(SCc2cc(=O)c3ccc(C)cc3[nH]2)s1`: the Potency result in test [1], in test [2], in test [3], in test [4] and in test [5] was “inactive” throughout.
Regarding `Cn1c(=O)c2c(-c3ccccc3Br)n(CCc3ccccc3)cc2n(C)c1=O`, the Potency entry in test [1], in test [2], in test [3] and in test [5] was “inactive” throughout. Also, the outcome in test [4] was “inactive [at 12.7 µM]”.
Take `CCOC(=O)[C@@H](NC(=O)/C=C/[C@H]1O[C@@H](n2cc(C)c(=O)[nH]c2=O)C[C@@H]1O)C(C)C`: the Potency result in test [1], in test [2], in test [3], in test [4] and in test [5] was “inactive” in each case.
In the case of `COc1ccccc1C(CC(=O)N1CCCC1)c1ccc2c(c1)OCO2` (stereo not drawn), the Potency entry in test [1], in test [2] and in test [4] was “inactive” throughout. The activation in test [3] was 2.08% [at 17.1 µM, percent relative to cAMP agonist control]. The activity change, negative = inhibition in test [5] is -9.86% [at 30.8 µM].
`COc1ccc(/C=C2/SC(=S)N(c3ccc(S(=O)(=O)Nc4nccs4)cc3)C2=O)cc1`: the Potency in test [1] is 33.8 µM (active). The Potency result in test [2], in test [3], in test [4] and in test [5] was “inactive” in each case.
